# The panel holds about 83,000 compounds, 20% with a hit somewhere; the sample as a whole holds those more often.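 Growth was measured after 48 h exposure to one concentration of compound in 96-well plates. Values under 10 count as active.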 Unmarked numbers belong to inactive results. Active and inactive are the calls of the source.
# What was measured:
# Assay in all cases: NCI-60 one-dose screen, 48 h (100 = growth as untreated, 0 = no growth, -100 = all killed)
# [1] = tested on: SR leukemia; conditions: 10 µM unless noted
# [2] = tested on: OVCAR-8 ovarian; conditions: 10 µM unless noted
# [3] = tested on: OVCAR-5 ovarian; conditions: 10 µM unless noted
# [4] = tested on: OVCAR-4 ovarian; conditions: 10 µM unless noted
# [5] = tested on: SK-OV-3 ovarian; conditions: 10 µM unless noted
# [6] = tested on: IGROV1 ovarian; conditions: 10 µM unless noted
# [7] = tested on: OVCAR-3 ovarian; conditions: 10 µM unless noted
# [8] = tested on: T-47D breast; conditions: 10 µM unless noted
# [9] = tested on: BT-549 breast; conditions: 10 µM unless noted
# [10] = tested on: MDA-MB-435 melanoma; conditions: 10 µM unless noted
# [11] = tested on: SW-620 colon; conditions: 10 µM unless noted
# [12] = tested on: MCF7 breast; conditions: 10 µM unless noted
# [13] = tested on: HCT-116 colon; conditions: 10 µM unless noted
# [14] = tested on: KM12 colon; conditions: 10 µM unless noted
# [15] = tested on: RPMI-8226 leukemia; conditions: 10 µM unless noted
# [16] = tested on: HCC-2998 colon; conditions: 10 µM
# [17] = tested on: HS 578T breast; conditions: 10 µM
# [18] = tested on: NCI/ADR-RES ovarian; conditions: 10 µM unless noted
SMILES,growth [1],growth [2],growth [3],growth [4],growth [5],growth [6],growth [7],growth [8],growth [9],growth [10],growth [11],growth [12],growth [13],growth [14],growth [15],growth [16],growth [17],growth [18]
COC(=O)c1[nH]cnc1/N=N/N(C)CCO,75.4%,109%,92.9%,105%,98.3%,109%,99%,91.1%,98.4%,112%,102%,96%,93.5%,106%,–,–,–,–
CCCCn1c(C)nc2cc(Nc3nc(N4CCCCC4)nc4nc[nH]c34)ccc21,31.2%,30.1%,50.1%,19%,66.5%,30.8%,37.7%,6.78% (active),18%,37.4%,79%,32.5%,48.8%,38.1%,40.3%,66.2%,–,–
O=C(Nc1ccc(C2=NCCCN2)cc1)c1ccc(C(=O)Nc2ccc(C3=NCCCN3)cc2)nc1,85.2%,112%,95.1%,102%,106%,107%,101%,97.3%,106%,117%,104%,98%,93.2%,112%,–,–,-26.5% (active),102%
Nc1nc(N)c2cc(CNc3ccc(C(=O)NC(CC(=O)O)C(=O)O)cc3)ccc2n1 (centres undefined),13.8%,-13.2% (active),30.1%,50.8%,47.4%,38.7%,50.5%,62.3%,57.7%,37.8%,25.2%,17.3%,–,33.8%,–,–,-20.2% (active),17.3%
CNC(=O)CN1CCC(Oc2cc3c(Nc4cccc(Cl)c4F)ncnc3cc2OC)CC1,63.8%,45.6%,25.3%,70.5%,-22.4% (active),-25.2% (active),46.3%,-11.2% (active),93.5%,98.2%,71.5%,51.1%,54.7%,81.4%,70.9%,83.2%,–,–
O=C(Nc1ccc(C(=O)Nc2ccc(C3=NCCCN3)cc2)cc1)Nc1ccc(C2=NCCCN2)cc1,44.5%,57.4%,93.2%,65.5%,97.8%,99.7%,103%,45.2%,76.1%,103%,101%,70.8%,63.9%,88.9%,–,101%,91.3%,–
O=C(COc1ccc(/C=C2\Cc3ccc(Cl)cc3C2=O)cc1)Nc1nccs1,148%,–,100%,90%,108%,–,103%,85.2%,106%,113%,106%,89%,91.3%,115%,91.7%,–,–,86.7%
CC(=O)OC1Oc2ccccc2-c2oc(=O)c(-c3cc4ccc(N(C)C)cc4oc3=O)cc21 (centres undefined),-19.9% (active),37.1%,26.3%,39.1%,48.1%,–,43%,-4.17% (active),–,44.5%,61.7%,68.5%,20.7%,71.8%,-20.5% (active),–,-3.16% (active),38.9%
Nc1nc(Nc2ccccc2)c(C=Nc2ccccc2)c(=O)[nH]1,–,85.2%,90.7%,94.8%,86.3%,48.5%,110%,81.4%,75.1%,94.7%,98.4%,92.5%,85.1%,98.6%,94.8%,99.3%,87.5%,91.9%
Cc1nn(-c2ccccc2)c2c1N=c1s/c(=C\c3cn(-c4ccccc4)nc3-c3ccc(Cl)cc3)c(=O)n1C(C)N2 (centres undefined),123%,–,101%,93.2%,102%,–,109%,103%,105%,88.6%,103%,90.6%,75.2%,91.8%,49%,–,–,97.8%
CC1CCC(n2cnc3c(Cl)ncnc32)O1 (centres undefined),104%,91.4%,93.9%,104%,98.6%,61.7%,97.1%,91.1%,89.6%,99.6%,106%,90.1%,89.3%,106%,–,103%,88.1%,101%
O=C(c1ccc(/C=C/c2n[nH]c3ccccc23)cc1)N1CCNCC1,5.24% (active),58.8%,14.4%,54.8%,48.5%,33.5%,66.8%,84.1%,22.6%,38.7%,11.7%,24%,17.7%,8.09% (active),48.9%,66.3%,–,–
O=C(Nc1ccc(-c2ccnc(Nc3ccc(N4CCOCC4)cc3)n2)cc1)[C@@H]1CCCN1,4.92% (active),72.2%,76.8%,71.4%,42.6%,60.8%,76.5%,56.1%,50.9%,57.7%,76.6%,58%,–,35.6%,57%,–,–,–
CCOC(=O)Sc1ncnc2nc[nH]c12,9.18% (active),18.5%,47.2%,35.1%,23.9%,45.1%,26.4%,34.7%,50.7%,33.3%,68.5%,18.7%,31.2%,59.3%,–,26.4%,76.2%,37%
CC(=Nc1ccccc1)C1=C(O)C(Cc2ccc(O)cc2)NC1=O (centres undefined),-9.58% (active),-53.5% (active),32.1%,36.6%,23%,17.8%,-63.2% (active),67.4%,15.2%,-8.69% (active),15.6%,10%,3.3% (active),-35.5% (active),–,–,-27.2% (active),-13.4% (active)
Oc1ccc(/C=N/Nc2nnc(N/N=C/c3ccc(O)cc3O)c3ccccc23)c(O)c1,-26.1% (active),-60% (active),1.16% (active),-9.22% (active),-15.4% (active),-2.51% (active),-34.1% (active),-53.2% (active),-23.6% (active),-6.07% (active),-1.28% (active),-57.2% (active),-44.1% (active),-73.2% (active),–,–,-76.8% (active),-11.1% (active)
CCc1ccc(C2=C(O)C(=O)C(c3ccc(CC)cc3)=C(O)C2=O)cc1,-18.5% (active),-59% (active),-0.569% (active),-0.208% (active),-9.04% (active),-36.3% (active),-47.2% (active),7.67% (active),–,3.73% (active),2.8% (active),2.11% (active),1.12% (active),-1.36% (active),–,–,-21.6% (active),-18.5% (active)
CN(C)CCOC(=O)Nc1nc2ccc(Sc3ccccc3)cc2[nH]1,22%,39.4%,59.8%,73.4%,33.6%,44.9%,22.8%,22.6%,48.4%,-54.2% (active),23%,22.7%,–,20.8%,19.2%,61.3%,–,–
Nc1nc(=S)c2ncn(C3OC(COC(=O)c4ccc(Cl)cc4)C(OC(=O)c4ccc(Cl)cc4)C3OC(=O)c3ccc(Cl)cc3)c2[nH]1 (centres undefined),72.8%,129%,91.9%,86.2%,43.5%,93.5%,81%,59.6%,113%,103%,100%,59.8%,76%,83.9%,–,–,–,103%
COc1cc(C2CC(c3ccc(Cl)cc3)=NN2c2ccc(Cl)cc2)cc(OC)c1OC (centres undefined),98.7%,101%,88.1%,83.2%,98.2%,94.8%,–,86.1%,95.6%,93.3%,96.6%,89.5%,93.6%,96.5%,83.3%,–,84%,95.6%
COc1cc(OC)c(C(=O)/C=C/c2cc3c(cc2OCc2ccccc2)OC(C)(C)CC3)cc1CC=C(C)C,11.6%,1.96% (active),64.7%,44.7%,78.6%,66.5%,19.2%,42.3%,27.2%,35.9%,25.5%,28.8%,28.5%,42.4%,–,–,69.6%,51.9%
CC[C@H](Nc1ncnc2nc[nH]c12)c1nc2cccc(F)c2c(=O)n1-c1ccccc1,72.8%,60.6%,61.8%,95.7%,-4.44% (active),8.8% (active),48.7%,-4.25% (active),40.2%,82.6%,78.3%,54.4%,65.5%,84.6%,78.9%,85.9%,–,–
N#Cc1ccc(-n2nnc3ccccc32)cc1C#N,–,99%,110%,110%,98.8%,104%,101%,86.3%,106%,85.3%,94.4%,82%,102%,96.4%,101%,104%,105%,101%
